# Source: PubChem BioAssay (EPA / NIEHS)
# Records with an inconclusive call do not appear. Activity calls are given as the source filed them. Rule for the calls: active = hit-call score of the fitted dose curve at least 0.9, where 1 is the maximum; inconclusive = response in the unintended direction; inactive = score below 0.9.
# Target: Cellular tumor antigen p53 (Homo sapiens) (UniProt P04637)
# Assay: TOX21_p53_BLA_p5_ratio: Tox21 HCT-116 p53 Agonism Beta-lactamase Assay, Ratio, Phase 5 (AID 2283599)
# Outline: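 HCT-116 cells carrying a p53-inducible beta-lactamase reporter were seeded at 4000 cells/well and dosed after 5 h with compound in DMSO (217-fold dilution). After 16 h at 37C, CCF4-AM substrate was added for 2 h, and the 460/530 nm emission ratio was scored as gain-of-signal versus DMSO.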
# Chain of Cellular tumor antigen p53 (Homo sapiens) (P04637 whole entry, looked up): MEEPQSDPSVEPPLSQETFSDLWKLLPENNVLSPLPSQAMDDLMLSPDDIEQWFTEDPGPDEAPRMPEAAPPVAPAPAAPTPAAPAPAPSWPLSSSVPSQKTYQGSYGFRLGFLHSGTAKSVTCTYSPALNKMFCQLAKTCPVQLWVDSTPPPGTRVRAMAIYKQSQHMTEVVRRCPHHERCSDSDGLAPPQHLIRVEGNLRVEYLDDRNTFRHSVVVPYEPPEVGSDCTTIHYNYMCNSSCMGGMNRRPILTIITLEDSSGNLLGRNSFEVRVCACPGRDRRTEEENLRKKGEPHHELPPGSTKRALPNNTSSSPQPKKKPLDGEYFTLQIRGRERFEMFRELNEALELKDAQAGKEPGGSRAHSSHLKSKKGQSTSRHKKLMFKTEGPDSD
SMILES,outcome,AC50
Clc1ccc([C@@H]2C[C@H]3CC[C@@H]2N3)cn1,inactive,
CC(=O)Nc1cc([As](=O)(O)O)ccc1O,inactive,
CCOP(=O)(OCC)SCCSCC (tested in a mixture with another compound),inactive,
CC(C)CC(C)N (stereo not drawn),inactive,
CCCCCc1cc(O)c2c(c1)OC(C)(C)c1ccc(C)cc1-2,,23.9 µM (active)
O=c1ccc2cc(O[C@@H]3O[C@H](CO)[C@@H](O)[C@H](O)[C@H]3O)c(O)cc2o1,,10.3 µM (active)
CN[C@H]1C[C@@H](N)[C@H](O)[C@@H](O[C@@H]2O[C@H](CO)[C@H](O)[C@@H]3OC4(O[C@H]23)O[C@H](C(N)CO)[C@H](O)[C@H](O)C4O)[C@@H]1O (stereo partly drawn),inactive,
CCCCCCCCCCCCN=C(N)N,inactive,
Clc1ccc(-c2ccc(Cl)c(Cl)c2Cl)c(Cl)c1Cl,inactive,
Cc1ccccc1-n1c(C)nc2ccccc2c1=O,inactive,
CCC1(c2ccccc2)C(=O)NC(=O)NC1=O,inactive,
CC(C)(O)[C@@H]1[C@H]2OC(=O)[C@@H]1[C@]1(O)C[C@H]3O[C@]34C(=O)O[C@H]2[C@]14C (tested in a mixture with another compound),inactive,
C[C@@H]1CC[C@@]2(OC1)O[C@H]1[C@@H](O)[C@H]3[C@@H]4CC[C@H]5C[C@@H](O[C@@H]6O[C@H](CO)[C@H](O[C@@H]7O[C@H](CO)[C@@H](O)[C@H](O[C@@H]8OC[C@@H](O)[C@H](O)[C@H]8O)[C@H]7O[C@@H]7O[C@H](CO)[C@@H](O)[C@H](O[C@@H]8O[C@H](CO)[C@@H](O)[C@H](O)[C@H]8O)[C@H]7O)[C@H](O)[C@H]6O)[C@H](O)C[C@]5(C)[C@H]4CC[C@]3(C)[C@H]1[C@@H]2C,,69.7 µM (active)
